According to PubChem BioAssay (NCATS):
Inconclusive results are not listed. Activity calls are given as the source filed them. The call rests on the fitted dose curve; in most records, active means well fitted curve in the direction sought with a large enough effect; inconclusive means small, poorly fitted or top-dose-only effect, or another doubt; inactive means no such curve, though single readings can be large; an effect the other way counts as inactive or inconclusive.

Assays:
[1] = HPAF-II 24hr Apoptosis Induction qHTS against the NCATS CANVASS Library (AID 1347356)
From the text: (§1) Natural products and their derivatives continue to be wellsprings of nascent therapeutic potential. However, many laboratories have limited resources for biological evaluation, leaving their previously isolated or synthesized compounds largely or completely untested. To address this issue, the Canvass library of natural products was assembled (https://tripod.nih.gov/canvass), in collaboration with academic and industry researchers, for quantitative high-throughput screening (qHTS) across a diverse set of cell-based and biochemical assays. The pure (>85% purity by liquid chromatography/mass spectrometry [LC/MS]) Canvass library of 346 natural products were submitted by 45 academic laboratories and companies around the world. […] The library was formatted into 1536-well plates and evaluated in 50 qHTS (in an 11-pnt concentration series) bioassays with broad scope of disease-relevant mechanisms. The resulting data set from 50 different assays was then systematically analyzed to identify overall trends and specific natural products with interesting biological activities. […] The luminescence is proportional to the amount of caspase activity in the assay reaction. […]
(§2) Cancer Cell Apoptosis Assay 1. […] Luminescence signal was acquired via the ViewLux plate reader (PerkinElmer) using a clear filter, 20 second exposure and 2x binning settings.

[2] = HEK293 18hr Apoptosis Induction qHTS against the NCATS CANVASS Library (AID 1347357)
Outline: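 Cells seeded at 500/well in DMEM + 10% FBS. Compounds pinned, 11 concentrations. 18 h, 37 degrees C/5% CO2. Caspase-Glo 3/7 added, 15 min RT dark, luminescence read.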

[3] = HPAF-II 12hr Apoptosis Induction qHTS against the NCATS CANVASS Library (AID 1347358)
Outline: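 Apoptosis in HPAF-II pancreatic cancer cells is scored as caspase 3/7 luminescence following a 12-hour exposure to an 11-point compound series.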

[4] = HEK293 24hr Apoptosis Induction qHTS against the NCATS CANVASS Library (AID 1347359)
From the text: as §1, §2

[5] = HPAF-II 18hr Apoptosis Induction qHTS against the NCATS CANVASS Library (AID 1347360)
Outline: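 Seed HPAF-II cells at 500/well in DMEM + 10% FBS, pin-transfer compounds, incubate 18 hours at 37 degrees C/5% CO2, add Caspase-Glo 3/7 reagent, wait 15 min, read luminescence.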

[6] = HEK293 12hr Apoptosis Induction qHTS against the NCATS CANVASS Library (AID 1347361)
Outline: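 Cells are seeded, dosed with an 11-point compound series and incubated 12 hours. Caspase-3/7 activity is detected by luminescent DEVD-substrate reagent after 15 minutes at room temperature.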

[7] = test system: NAD(P)H diaphorase (Clostridium kluyveri); assay: Diaphorse counterscreen qHTS: Assay Interference Panel against the NCATS CANVASS Library (AID 1347362)
From the text: Natural products and their derivatives continue to be wellsprings of nascent therapeutic potential. However, many laboratories have limited resources for biological evaluation, leaving their previously isolated or synthesized compounds largely or completely untested. To address this issue, the Canvass library of natural products was assembled (https://tripod.nih.gov/canvass), in collaboration with academic and industry researchers, for quantitative high-throughput screening (qHTS) across a diverse set of cell-based and biochemical assays. The pure (>85% purity by liquid chromatography/mass spectrometry [LC/MS]) Canvass library of 346 natural products were submitted by 45 academic laboratories and companies around the world. […] The library was formatted into 1536-well plates and evaluated in 50 qHTS (in an 11-pnt concentration series) bioassays with broad scope of disease-relevant mechanisms. The resulting data set from 50 different assays was then systematically analyzed to identify overall trends and specific natural products with interesting biological activities. […]
Assay Interference counterscreen protocol 1. […] Fluorescence signal was acquired via the ViewLux plate reader (PerkinElmer) using an excitation filter 525/20, emission filter 598/25; 1000 light energy, 2 second exposure, 2x binning settings.

[8] = molecular target: Luciferin 4-monooxygenase (Photinus pyralis) (UniProt P08659); assay: Firefly luciferase counterscreen qHTS: Assay Interference Panel against the NCATS CANVASS Library (AID 1347363); further: series mostly up to about 57 µM
Outline: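 Luminescence inhibition readout: compounds (11-point qHTS) sat 15 min at room temperature with substrate mix (0.013 mM luciferin and ATP), then firefly luciferase was added and signal read 5 min later.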

[9] = KB-8-5-11 Cancer Cell Toxicity qHTS against the NCATS CANVASS Library (AID 1347364); settings: outcome: dose series up to 46.1 µM; further: nearly all actives have a fitted effect of over 75% in size
Outline: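 Natural products were titrated in 11 points onto KB-8-5-11 cells, 500 per well, and cytotoxicity was scored from CellTiter-Glo luminescence after 72 hr culture.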

[10] = SDT Cancer Cell Toxicity qHTS against the NCATS CANVASS Library (AID 1347365); settings: outcome: dose series up to 46.1 µM; further: nearly all actives have a fitted effect of over 60% in size
Outline: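 Dispense 500 SDT cells per well; pin-transfer compounds; incubate 72 hr at 37C, 5% CO2, 95% RH; add CellTiterGlo and read luminescence.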

Measured: outcome

Luciferin 4-monooxygenase (Photinus pyralis), sequence (P08659 whole entry, looked up): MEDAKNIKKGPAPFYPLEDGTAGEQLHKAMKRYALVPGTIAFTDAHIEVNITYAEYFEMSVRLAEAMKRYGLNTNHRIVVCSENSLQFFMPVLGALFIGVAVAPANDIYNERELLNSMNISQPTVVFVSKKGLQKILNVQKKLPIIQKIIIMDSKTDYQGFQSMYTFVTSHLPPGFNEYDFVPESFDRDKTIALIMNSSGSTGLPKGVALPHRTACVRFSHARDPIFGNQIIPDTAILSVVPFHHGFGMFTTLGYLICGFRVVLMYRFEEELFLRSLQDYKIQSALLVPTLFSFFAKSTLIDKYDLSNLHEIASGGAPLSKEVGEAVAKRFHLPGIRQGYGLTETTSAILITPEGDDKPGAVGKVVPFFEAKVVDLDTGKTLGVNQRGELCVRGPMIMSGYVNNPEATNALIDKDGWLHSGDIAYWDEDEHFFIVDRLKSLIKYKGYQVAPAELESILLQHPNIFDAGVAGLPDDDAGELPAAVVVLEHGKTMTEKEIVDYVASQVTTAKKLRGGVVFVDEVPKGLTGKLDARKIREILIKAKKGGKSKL

C/C=C/C=C/C(CC(=O)O)Nc1ccc(C=O)cc1 (stereo not given)
inactive: all assays above

CC1=C2C(=O)O[C@@H](c3ccoc3)[C@]2(C)CCC1
inactive: all assays above
